Structures can show the parent of a compound that is named as a salt. ± gives the standard deviation.
Tests used:
Jurkat [1] = experiment: mean cell size (FSC-A) relative to DMSO control (fraction of control); higher = larger cells; conditions: 48 h
Procedure, shortened: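 Jurkat cells at 600 cells/µl were incubated for 1 h and then treated for 48h with the Enzo Screen-Well FDA Approved Drug Library v2.0 at 25µM, with DMSO at 0.9% (v/v) final. Compounds that reduced counts below 20% of controls were retested in 10-fold dilutions down to 25nM. Cell count and mean cell size, taken as forward scatter area, were measured by flow cytometry relative to solvent-only controls. Each plate carried 6-12 controls, and values are means of 3 biological replicates.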

Jurkat [2] = experiment: cell count relative to DMSO control (fraction of control); higher = more cells (less growth inhibition); conditions: 48 h

SMILES | mean cell size (Jurkat [1]) | cell count (Jurkat [2])
CO[C@@]1(NC(=O)Cc2cccs2)C(=O)N2C(C(=O)O)=C(COC(N)=O)CS[C@@H]21 [Cefoxitin·Na] (concentration: 25 µM) | 0.939 ± 0.031 | 0.89 ± 0.037
CN(C)CCC=C1c2ccccc2CCc2ccccc21 [Amitriptyline·HCl] (concentration: 25 µM) | 0.915 ± 0.037 | 0.798 ± 0.033
Cc1ccc(S(=O)(=O)NC(=O)NN2CCCCCC2)cc1 [Tolazamide] (concentration: 25 µM) | 1.03 ± 0.053 | 0.657 ± 0.12
Nc1ccn(C[C@@H](CO)OCP(=O)(O)O)c(=O)n1 [Cidofovir] (concentration: 25 µM) | 1.13 ± 0.057 | 0.593 ± 0.094
CC1(C)S[C@@H]2[C@H](NC(=O)[C@H](N)c3ccc(O)cc3)C(=O)N2[C@H]1C(=O)O [Amoxicillin] (concentration: 25 µM) | 0.988 ± 0.012 | 0.866 ± 0.063
CCOc1ccccc1OCCN[C@H](C)Cc1ccc(OC)c(S(N)(=O)=O)c1 [Tamsulosin·HCl] (concentration: 25 µM) | 0.988 ± 0.037 | 0.808 ± 0.079
CC[C@H]1OC(=O)[C@H](C)[C@@H](O[C@H]2C[C@@](C)(OC)[C@@H](O)[C@H](C)O2)[C@H](C)[C@@H](O[C@@H]2O[C@H](C)C[C@H](N(C)C)[C@H]2O)[C@](C)(O)C[C@@H](C)C(=O)[C@H](C)[C@@H](O)[C@]1(C)O [Erythromycin] (concentration: 25 µM) | 0.97 ± 0.038 | 0.871 ± 0.061
CN1CCN(C2=Nc3cc(Cl)ccc3Nc3ccccc32)CC1 [Clozapine] (concentration: 25 µM) | 0.966 ± 0.025 | 0.494 ± 0.17

Source: the supplement of paper PMC4709259
